Measurements published in PubChem BioAssay.
Values without a mark were called inactive. Results filed as inconclusive are left out. Calls of active or inactive are those of the source.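 Rule for the calls, unless noted: active = viability at or below 27.92% in each of two runs, the all-compound median minus 4 SD; inconclusive = no clear call, values can overlap the other calls; inactive = the rest.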

test: viability of PTEN-null HCT116 cells – cell-based, HCT116 clonal line, CellTiter-Glo, pilot screen (AID 824); conditions: HCT116 PTEN-deleted viability, 60 h, at 10 µM, stronger effect = lower value;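 note: 0% = 20 µM Hyamine control and 100% = vehicle cell control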

Row | SMILES | viability
1 | COc1ccc2oc(C(=O)C3CC3)c(NC(=O)CCCN3C(=O)c4ccccc4C3=O)c2c1 | 93.6%
2 | CCOC(=O)c1sc(NC(C)=O)cc1C | 96%
3 | CCNc1nc2c(c(=O)[nH]c(=O)n2C)n1CC(C)C | 100%
4 | COc1ccc(C(=O)c2cnc(C(C)C)n2C)cc1 | 90.2%
5 | Cc1cnc(N)c2c(=O)oc3ccccc3c12 | 92.8%
6 | CN(C)C(CNC(=O)c1cccs1)c1cccnc1 (stereo not given) | 97.4%
7 | Cc1nn(Cc2ccc(Cl)c(Cl)c2)c(C)c1NC(=O)c1cc(C2CC2)on1 | 84.7%
8 | CCOC(=O)c1cnc2c(C#N)c(C)nn2c1-c1ccccc1 | 92.7%
9 | CC(=O)N(Cc1ccco1)C1(C(=O)NC2CCCCC2)CCCCC1 | 94.5%
10 | CN(C(=O)c1ccc(=O)[nH]c1)C1(C(=O)NC2CCCCC2)CCCCC1 | 101%
11 | Cc1cccc(OCc2nnc(SCC(=O)Nc3ccc(C)c(C)c3)o2)c1 | 94.2%
12 | CCOCCCNC(=O)c1cn(C)c2ccc(S(=O)(=O)N(C)C3CCCCC3)cc2c1=O | 101%
13 | CCCCn1c(NC(=O)c2ccccc2)nc2ccccc21 | 18.3% (active)
14 | COc1cc(OC)cc(-c2cc3nc(C)c(CCC(=O)O)c(C)n3n2)c1 | 96.6%
15 | CCc1cccc(Nc2cc(C)nc3ncnn23)c1 | 93%
16 | CCCc1ccc(Oc2c(-c3ccc(O)c(C)c3O)n[nH]c2C)cc1 | 74.3%
17 | CC(=O)Nc1ccc(S(=O)(=O)c2ccc(N)cc2)cc1N | 98.8%
18 | COc1c2c(nc3ccccc13)OC(C(C)(O)COC(C)=O)C2 (stereo not given) | 95.7%
19 | O=C(Nc1ccc(N2CCCCC2)cc1)c1cncc(Br)c1 | 96.8%
20 | Cc1ccc2oc(=O)c3cnn(CC(=O)NC4CCCCC4C)c3c2c1 (stereo not given) | 84.1%

Row | SMILES | viability
21 | CC1(C)CC(NC(=O)C23CCC(C)(C(=O)C2)C3(C)C)CC(C)(C)N1 (stereo not given) | 95.1%
22 | CC1(C)CC2(CC(C)(C)N1)OC(=O)N1CCc3ccccc3C12C (stereo not given) | 97.9%
23 | COc1ccc(-n2nnnc2S(=O)(=O)CC(=O)N2CCCCC2)cc1 | 2.74% (active)
24 | CCCCCSc1nc2c(c(=O)[nH]c(=O)n2C)n1CCc1ccccc1 | 87%
25 | COc1cc2c(cc1OC)C1=C(C#N)CN(CC(=O)O)CN1CC2 | 96%
26 | CC(=O)Nc1ccc(S(=O)(=O)N2CCN(c3cccc(C)c3C)CC2)cc1 | 34.5%
27 | C=C(C)CSc1nc2c(c(=O)[nH]c(=O)n2C)n1CCC(C)C | 80.9%
28 | Cn1c(Cn2c(=O)sc3ccccc32)nnc1SCC(=O)Nc1ccccc1F | 99.4%
29 | COC(=O)/C=C(\C)NC(=O)c1cccs1 | 97.5%
30 | COc1cccc(NC(=O)c2ccncc2)c1 | 100%
31 | CCCCN(C(=O)NC(=O)Nc1nc2ccc(OC)cc2s1)S(C)(=O)=O | 103%
32 | CC(C)N1C(=O)C2C(c3ccccc3O)NC(C)(C(=O)O)C2C1=O (stereo not given) | 104%
33 | Cc1cccn2c(=O)c3cc(C(=O)NCCCN4CCOCC4)n(C)c3nc12 | 93.1%
34 | Cc1csc2nc(CNS(=O)(=O)c3ccc4c(c3)OCCO4)cn12 | 85.7%
35 | CCN(C(=O)CSc1nnnn1-c1cc(C)ccc1OC)C1CCS(=O)(=O)C1 (stereo not given) | 94.6%
36 | O=C1C2CCCN2C(c2ccc(F)cc2)N1c1cccc(Cl)c1 (stereo not given) | 99.6%
37 | O=C(Nc1ccc2nc(-c3cccnc3)[nH]c2c1)c1ccco1 | 97.4%
38 | CCOC(=O)Cc1csc(NC(=O)CN2C(=O)c3ccccc3S2(=O)=O)n1 | 101%
39 | Brc1cccc(-c2nc(-c3ccncc3)no2)c1 | 80%
40 | COc1ccc(N(CC(=O)NC2CCCCC2)S(=O)(=O)c2cccnc2)cc1 | 105%

test: RAM pathway blockade in budding yeast – dse1pr::URA3 reporter, 5-FOA selection, pilot screen (AID 869;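 active = inhibition over a set limit, the all-compound mean plus 3 SD, in both replicate runs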;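 note: 0% = DMSO wells with no growth and 100% = 10 µM 1-NA-PP1 with full growth; RAM network block rescues cells from 5-FOA so hits raise OD615 growth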); conditions: S. cerevisiae dse1pr::URA3 5-FOA growth, OD615, 2 d; at 10 µM; stronger effect = higher value; strain carries analog-sensitive mutant Cbk1 kinase

Row | SMILES | inhibition
41 | COc1ccc2oc(C(=O)C3CC3)c(NC(=O)CCCN3C(=O)c4ccccc4C3=O)c2c1 | 0.995%
42 | CCOC(=O)c1sc(NC(C)=O)cc1C | 0.47%
43 | CCNc1nc2c(c(=O)[nH]c(=O)n2C)n1CC(C)C | 0.05%
44 | COc1ccc(C(=O)c2cnc(C(C)C)n2C)cc1 | 1.88%
45 | Cc1cnc(N)c2c(=O)oc3ccccc3c12 | 1.61%
46 | CN(C)C(CNC(=O)c1cccs1)c1cccnc1 (stereo not given) | 3.75%
47 | Cc1nn(Cc2ccc(Cl)c(Cl)c2)c(C)c1NC(=O)c1cc(C2CC2)on1 | 0.125%
48 | CCOC(=O)c1cnc2c(C#N)c(C)nn2c1-c1ccccc1 | 1.69%
49 | CC(=O)N(Cc1ccco1)C1(C(=O)NC2CCCCC2)CCCCC1 | 3.02%
50 | CN(C(=O)c1ccc(=O)[nH]c1)C1(C(=O)NC2CCCCC2)CCCCC1 | 0.78%
51 | Cc1cccc(OCc2nnc(SCC(=O)Nc3ccc(C)c(C)c3)o2)c1 | 4.2%
52 | CCOCCCNC(=O)c1cn(C)c2ccc(S(=O)(=O)N(C)C3CCCCC3)cc2c1=O | 0.93%
53 | CCCCn1c(NC(=O)c2ccccc2)nc2ccccc21 | -0.145%
54 | COc1cc(OC)cc(-c2cc3nc(C)c(CCC(=O)O)c(C)n3n2)c1 | 0.805%
55 | CCc1cccc(Nc2cc(C)nc3ncnn23)c1 | 0.465%
56 | CCCc1ccc(Oc2c(-c3ccc(O)c(C)c3O)n[nH]c2C)cc1 | -2.1%
57 | CC(=O)Nc1ccc(S(=O)(=O)c2ccc(N)cc2)cc1N | 2.1%
58 | COc1c2c(nc3ccccc13)OC(C(C)(O)COC(C)=O)C2 (stereo not given) | 0.275%
59 | O=C(Nc1ccc(N2CCCCC2)cc1)c1cncc(Br)c1 | 1.98%
60 | Cc1ccc2oc(=O)c3cnn(CC(=O)NC4CCCCC4C)c3c2c1 (stereo not given) | 1.73%

Row | SMILES | inhibition
61 | CC1(C)CC(NC(=O)C23CCC(C)(C(=O)C2)C3(C)C)CC(C)(C)N1 (stereo not given) | 2.67%
62 | CC1(C)CC2(CC(C)(C)N1)OC(=O)N1CCc3ccccc3C12C (stereo not given) | 2.3%
63 | COc1ccc(-n2nnnc2S(=O)(=O)CC(=O)N2CCCCC2)cc1 | 0.75%
64 | CCCCCSc1nc2c(c(=O)[nH]c(=O)n2C)n1CCc1ccccc1 | 2.75%
65 | COc1cc2c(cc1OC)C1=C(C#N)CN(CC(=O)O)CN1CC2 | 1.7%
66 | CC(=O)Nc1ccc(S(=O)(=O)N2CCN(c3cccc(C)c3C)CC2)cc1 | 0.185%
67 | C=C(C)CSc1nc2c(c(=O)[nH]c(=O)n2C)n1CCC(C)C | 1.38%
68 | Cn1c(Cn2c(=O)sc3ccccc32)nnc1SCC(=O)Nc1ccccc1F | 1.62%
69 | COC(=O)/C=C(\C)NC(=O)c1cccs1 | -0.705%
70 | COc1cccc(NC(=O)c2ccncc2)c1 | 1.18%
71 | CCCCN(C(=O)NC(=O)Nc1nc2ccc(OC)cc2s1)S(C)(=O)=O | -0.04%
72 | CC(C)N1C(=O)C2C(c3ccccc3O)NC(C)(C(=O)O)C2C1=O (stereo not given) | 0.765%
73 | Cc1cccn2c(=O)c3cc(C(=O)NCCCN4CCOCC4)n(C)c3nc12 | 1.06%
74 | Cc1csc2nc(CNS(=O)(=O)c3ccc4c(c3)OCCO4)cn12 | 3.93%
75 | CCN(C(=O)CSc1nnnn1-c1cc(C)ccc1OC)C1CCS(=O)(=O)C1 (stereo not given) | 1.56%
76 | O=C1C2CCCN2C(c2ccc(F)cc2)N1c1cccc(Cl)c1 (stereo not given) | 0.63%
77 | O=C(Nc1ccc2nc(-c3cccnc3)[nH]c2c1)c1ccco1 | 0.845%
78 | CCOC(=O)Cc1csc(NC(=O)CN2C(=O)c3ccccc3S2(=O)=O)n1 | 3.63%
79 | Brc1cccc(-c2nc(-c3ccncc3)no2)c1 | -0.445%
80 | COc1ccc(N(CC(=O)NC2CCCCC2)S(=O)(=O)c2cccnc2)cc1 | 1.57%
